SW480 rerep: induces DNA re-replication in SW480 colon adenocarcinoma cells. Potency, µM (titrated, usually from 46.1 µM), most hits filed as activators. SW480 DNA re-replication, Hoechst DNA content imaging, 48 h. 340,000 compounds, 1.8% hits. AID 624297; further: nearly all actives have a fitted effect of over 55% in size
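Image-based DNA-content assay: after two days of treatment, nuclei were labelled with the DNA dye Hoechst and imaged, and hits were compounds raising the count of nuclei showing high fluorescence intensity.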
TDP1 cell CPT: growth inhibition of DT40 Tdp1-/-;hTDP1 cells with camptothecin (screen for TDP1 inhibitors); 420,000 compounds, 12% hits; chicken DT40 Tdp1-/-;hTDP1 cells + 20 nM CPT, ATP luminescence, 48 h; Potency, µM (titrated, usually from 46.2 µM), hits mostly inhibitors; further: nearly all actives have a fitted effect of over 55% in size
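Cell growth measured by CellTiter-Glo luminescence after a minimum 48 h, 37 C compound exposure with 20 nM CPT in Tdp1-knockout DT40 cells stably expressing hTDP1, seeded 400/well; qHTS titration format.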
IL1B secr inh: inhibitors of inflammasome signaling (IL-1 beta secretion); AID 743279; 360,000 compounds, 4.7% hits; THP-1 LPS/ATP IL-1B secretion, AlphaLISA, 16 h; hits give low values; activity change, % at 57.5 µM; in the data active means activity change below about -50%; inconclusive means mostly about -30% to -49%
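Secreted IL-1B measured by AlphaLISA bead assay after 16 h compound exposure of THP-1 cells; compounds (final up to 57.5 uM) added 1 h before LPS (250 ng/mL) and ATP (1.25 mM) stimulation; lower signal means less secretion.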
MCF10A rerep: DNA re-replication induction in MCF 10a cells. MCF 10A DNA re-replication, Hoechst nuclear intensity, 48 h. Potency, µM (series often up to 46.1 µM), actives largely listed as activators. 350,000 compounds, 2.9% hits; further: nearly all actives have a fitted effect of over 50% in size
DT40 TDP1 no CPT: qHTS for Inhibitors of human tyrosyl-DNA phosphodiesterase 1 (TDP1): qHTS in cells in absence of CPT | 420,000 compounds, 15% hits | DT40 Tdp1-/- hTDP1 cells, no CPT, ATP luminescence, 48 h | Potency, µM (highest dose often 46.2 µM), actives largely listed as inhibitors; further: nearly all actives have a fitted effect of over 55% in size
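Seeded 400 DT40-hTDP1 cells/well (vehicle DMSO, no 20 nM CPT); pinned compounds; ≥48 hr at 37 °C; CellTiter-Glo luminescence as viability measure.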
Chronic BCR inh: chronic active BCR signaling inhibition; AID 493014; 340,000 compounds, 0.05% hits; Potency, µM (top dose mostly 46.1 µM), actives largely listed as inhibitors; ABC-DLBCL IkBa-CBG/CBR reporter, luminescence ratio, 4 h; active means well fitted inhibition curve with a large enough effect in the signal ratio, with a control signal flat, not every such curve was filed as active; inconclusive means small, poorly fitted or top-dose-only effect, or effect the other way, or a change in a side signal; the % refers to the signal ratio
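Concentration-response series (up to 46 uM) were applied to TMD8 dual-reporter cells for 4 h at 37C with doxycycline. Green/red ratio, after filter-overlap correction, defined %Activity; red signal alone was normalised to basal cells and zero luminescence.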
Hits are given with their value; 0 = inactive; ? = inconclusive; - = not tested or not shown; [ ] = dose if it differs, or a comment. Hits are enriched below; roughly 19% of the tested compounds scored in any of these assays. Unless noted, the call rests on the fitted dose curve; in most records, active means well fitted curve in the direction sought with a large enough effect; inconclusive means small, poorly fitted or top-dose-only effect, or another doubt; inactive means no such curve, though single readings can be large; an effect the other way counts as inactive or inconclusive.

SMILES	SW480 rerep	TDP1 cell CPT	IL1B secr inh	MCF10A rerep	DT40 TDP1 no CPT	Chronic BCR inh
CCc1ccc(NC(=O)COCc2cc(-c3ccc(F)cc3)on2)cc1	-	0	-	-	0	-
Cc1ccccc1-c1cc2c(c(OC3CCOC3)c1)OCCN(C(=O)Cn1cccn1)C2 (stereo not drawn)	-	0	-	-	0	-
COCCC(=O)N1CCC(Oc2ccc(C(=O)N3CCCCC3CCO)cc2)CC1 (stereo not drawn)	0	0	0	0	0	?
CC1Cc2ccccc2N1C(=O)CCn1c(=O)sc2ccccc21 (stereo not drawn)	0	?	0	0	16µM	0
CC(C)Oc1ccc(F)cc1-c1cc(C(=O)Nc2ccccc2)[nH]n1	-	?	-69	-	?	-
Cc1ccc(OCc2cc(=O)n3c4c(sc3n2)CCCC4)cc1C	-	0	-	-	0	-
O=C(NCC1CCCO1)c1[nH]c(C(F)(F)F)nc1-c1ccccc1 (stereo not drawn)	-	0	0	-	0	-
COCCNc1nc(-c2ccc(N(C)C)cc2)nc2ccccc12	-	?	-	-	21µM	-
CCOc1ccc(N2CC(c3nc4ccccc4n3CCCOc3ccccc3OC)CC2=O)cc1 (stereo not drawn)	-	?	-	-	8.2µM	-
CCOc1ccc(OCc2ccc(C(=O)NC(C)(C)C)o2)cc1	0	7.3µM	?	?	?	0
CN(C)S(=O)(=O)c1cccc(C(=O)N2CCN(S(=O)(=O)c3ccc4c(c3)OCCO4)CC2)c1	-	?	0	-	16.4µM	-
N#CCCn1c(=O)c(-c2ccc(Cl)cc2)nc2cnc(N3CCNCC3)nc21	-	7.31µM	-	-	?	-
NCc1csc(Nc2cc(Oc3ccccc3)ncn2)n1	-	?	0	-	?	-
COc1cc(NC(=O)Cn2c(=O)oc3cc(S(=O)(=O)N4CCCCCC4)ccc32)cc(OC)c1	-	14.6µM	-	-	20.6µM	0
Cc1ccc2nc(C)cc(C(=O)OCC(=O)c3ccc(Cl)c([N+](=O)[O-])c3)c2c1	0	16.4µM	-68.5	?	?	?
Cc1ccc(O)c(C(=O)c2cc(C#N)c(=O)n(CC3CCCO3)c2)c1 (stereo not drawn)	0	14.6µM	0	0	20.6µM	0
O=C(NCc1cccc(C(F)(F)F)c1)c1cccc(S(=O)(=O)NCc2ccccc2)c1	0	?	0	?	23µM	0
COc1cccc(C(C)(O)c2nc(-c3cccc(C(=O)O)c3)cs2)c1 (stereo not drawn)	-	0	0	-	0	-
Cc1ccc2ncccc2c1N	0	0	0	0	0	0
CCCCN(C)S(=O)(=O)c1cc(Br)cc2c1N(C(=O)C1CC1)CC2	0	8.2µM	0	0	3.7µM	0
COc1cc(/C=C2/SC(=S)N(CCC(=O)N3CCN(C)CC3)C2=O)cc(OC)c1OC	-	?	0	-	23.1µM	-
O=C(CCC(=O)N(CC(=O)NC1CCCC1)C1CCCCC1)Nc1ccccn1	0	0	0	0	0	0
Cc1cc(Cl)ccc1NS(=O)(=O)c1ccc2c(c1)CC(C)N2C(=O)C1CCC1 (stereo not drawn)	-	18.4µM	-	-	16.4µM	-
CSc1cccc(NC(=O)CN(C)S(=O)(=O)c2ccc(C)cc2)c1	0	?	0	0	16µM	0
O=C(CCc1ccc(Oc2cc([N+](=O)[O-])cc([N+](=O)[O-])c2)cc1)N1CCCCCC1	0	18µM	?	?	?	0
SMILES	SW480 rerep	TDP1 cell CPT	IL1B secr inh	MCF10A rerep	DT40 TDP1 no CPT	Chronic BCR inh
Cc1ccc(-c2cn3c(n2)sc2cc(C(=O)NCCC4=CCCCC4)ccc23)cc1	-	0	-	-	0	-
CC(C)NC(=S)NNc1ncnc2sc3c(c12)CC(C)(C)OC3	0	0	0	0	?	-
O=CC1=C(N2CCOCC2)/C(=C/c2ccc(Cl)cc2)CC1	0	?	0	0	21µM	0
O=C(CSc1nnc(-c2ccc3c(c2)OCO3)o1)Nc1ncc(Cl)cc1Cl	?	21µM	0	13µM	21µM	?
CC(=O)N1CCCC(C)(C(=O)Nc2cccc(OC(C)C)c2)C1 (stereo not drawn)	-	0	0	-	0	-
CC(Oc1cccc(Cl)c1)C(=O)Nc1cc(Cl)ccc1N1CCOCC1 (stereo not drawn)	9.2µM	21µM	0	?	?	0
COc1ccc(S(=O)(=O)N2CCOCC2)cc1NC(=O)CSc1nnnn1C1CC1	0	0	0	0	0	0
Clc1ccc2c(c1)-c1nnc(Br)n1-c1ccccc1S2	0[9.22 µM]	?	-55	0	?	0
Cn1cc(CN2CCCC(C(=O)Nc3cccc(-c4cc5ccccc5[nH]4)c3)C2)cn1 (stereo not drawn)	?	?	-91.6	?	?	?
C/C(=N/OCc1ccc(Br)cc1)c1ccccn1	0	0	0	0	?	0
Cn1cc(C(=O)N/N=C/C2=C(N3CCOCC3)C(=C/c3ccc([N+](=O)[O-])cc3)/CC2)ccc1=O	0	?	0	0	0	-
Clc1ccc(/C=N/Nc2ccccn2)cc1	0	0	0	0	0	?
CC(NC(=O)c1cc(COc2cccc(C(F)(F)F)c2)on1)c1nccs1 (stereo not drawn)	0	0	0	0	?	0
CC(C)OCCCNC(=O)C1CCN(S(=O)(=O)N2CCCC2)CC1	0	0	0	0	0	0
CCC(C)(C)NC(=O)C(c1ccc(C)o1)N(Cc1cccs1)C(=O)Cn1nnc2ccccc21 (stereo not drawn)	0	?	0	?	?	0
COc1cccc(NC(=O)CN(C)C(=O)c2ccc(NC(=O)CC3SC(N4CCCC4)=NC3=O)cc2)c1 (stereo not drawn)	0	0	0	0	0	-
O=c1cc(-c2ccccc2)nc(SCc2nc(-c3ccc(Cl)cc3)no2)[nH]1	-	0	-	-	0	-
CCn1ncc(Br)c1C(=O)Nc1ccc(C(C)C)cc1	?	0	-85.0	?	0	?
CCN(c1ccccc1)S(=O)(=O)c1ccc(Cl)c(NC(=O)CN(C)C2CCN(C)CC2)c1	?	?	-55	?	16µM	?
O=C1[C@H]2[C@H](C=CC[C@H]2C(=O)N2CCN(c3ccccc3)CC2)CCN1Cc1ccc(Cl)c(Cl)c1	?	16µM	-51	?	18µM	-
Cn1cccc1/C=N/n1c(-c2ccco2)n[nH]c1=S	0	0	0	0	0	0
CCOC(=O)C1=C(c2ccccc2)N=c2s/c(=C\c3cc(OC)c(OC)c(OC)c3)c(=O)n2C1c1cccs1 (stereo not drawn)	0	?	0	0	6.51µM	?
